Results filed as inconclusive are left out. A number with no mark means an inactive call. Calls follow the shape of the dose curve; as a rule, active = well fitted inhibition curve with a large enough effect; inconclusive = small, poorly fitted or top-dose-only effect; inactive = flat fitted curve, though single readings scatter.
Each compound was assayed against Calcium and integrin-binding protein 1 (Homo sapiens) (UniProt Q99828) (assay: Primary qHTS for Identification of Calcium Integrin Binding Protein 1 (CIB1) Competitor (AID 1508620;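 also: GST tagged CIB1 binding a fluorescein labelled alphaIIb integrin peptide tracer; top concentration of the series differs between compounds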)). Conditions: CIB1-GST / FITC-alphaIIb peptide fluorescence polarization; series mostly up to 57.7 µM; activity change, negative = inhibition: at the top concentration.
How it was run: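 Fluorescence polarization competition: CIB1-GST (1 uM final) preincubated with compound 15 min at room temperature, then FITC-labeled alphaIIb peptide (100 nM final) added for another 15 min. Polarization read at Ex 480/Em 540.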
% is scaled to controls: 0 for no effect and ±100 for the full control effect.

Calcium and integrin-binding protein 1 (Homo sapiens), sequence (Q99828 whole entry, looked up): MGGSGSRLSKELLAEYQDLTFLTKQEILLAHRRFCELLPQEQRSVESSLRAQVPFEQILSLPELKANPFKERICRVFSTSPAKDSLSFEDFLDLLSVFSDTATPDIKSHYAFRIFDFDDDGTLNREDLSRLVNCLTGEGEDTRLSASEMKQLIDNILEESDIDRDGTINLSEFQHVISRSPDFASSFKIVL

Structure (SMILES) | activity change, negative = inhibition
CC(C)CC(=O)OC[C@@]1(O)C[C@@]23CC[C@H]4[C@@](C)(CCC[C@@]4(C)C(=O)O)[C@@H]2CC[C@@H]1C3 | 2.84%
C=C(C(=O)O)[C@@H]1CC[C@@]2(C)CC[C@@H](O)C(=C)C2C1 (some centres undefined) | -7.13% [at 114 µM]
C=C1CCc2occ(C)c2[C@H]2[C@H]1[C@@]13O[C@@]1(C[C@@H](C)[C@H]3OC(C)=O)[C@H]1O[C@@]21C | -6.61%
O=C(OC[C@H]1O[C@@H](Oc2ccccc2COC(=O)C2(O)C=CCCC2O)[C@H](O)[C@@H](O)[C@@H]1O)c1ccccc1 (some centres undefined) | 5.05%
O=C(Nc1ccn(Cc2c(F)cccc2C(F)(F)F)n1)c1c(F)cccc1F | 4.91% [at 30.2 µM]
NC1Nc2ccccc2C1(N)CC1NC(=O)C(Cc2ccccc2)NC(=O)C(Cc2ccccc2)NC1=O (centres undefined) | 3.65%
CC1(C)O[C@H]2CC(=O)OC[C@@]23C1=C(O)C(=O)[C@]1(C)C3CC[C@@]2(C)[C@H](c3ccoc3)OC(=O)[C@H]3O[C@]321 (some centres undefined) | 4.53%
Cc1c(NC(=O)N2CCOCC2)ccc2c1c1ccccc1n2C(C)C | -6.17% [at 114 µM]
C=C(COC(=O)C(C)C)C1Oc2cc(C(C)=O)ccc2C1OC(=O)C(C)C (centres undefined) | -0.0591%
COc1cc(/C=C/CO[C@@H]2O[C@H](CO)[C@@H](O)[C@H](O)[C@H]2O)cc(OC)c1O[C@@H]1O[C@H](CO)[C@@H](O)[C@H](O)[C@H]1O | 2.34%
C=C1CCC2C(C)(C)CCC[C@]2(C)[C@H]1CC/C(C)=C/C(=O)O (some centres undefined) | -8.93% [at 114 µM]
C/C(CO)=C1/CCC23COC(C2)C(O)(C(=O)O)CCC13 (centres undefined) | -4.13% [at 114 µM]
CC(C)c1ccc2c(c1)C(O)CC1C(C)(CO)CCCC21C (centres undefined) | -2.92% [at 114 µM]
COc1ccc(/C=C/C(=O)O[C@@H]2[C@@H](O[C@@H]3O[C@H](CO)[C@@H](O)[C@H](O)[C@H]3O)[C@@H](O)[C@H](O[C@H]3C4C=CO[C@@H](O[C@@H]5O[C@H](CO)[C@@H](O)[C@H](O)[C@H]5O)C4[C@@]4(CO)O[C@@H]34)O[C@H]2C)cc1 (some centres undefined) | -7.79% [at 30.2 µM]
COc1cc(C(O)C2COC(c3ccc(OC4OC(CO)C(O)C(O)C4O)c(OC)c3)C2CO)ccc1O (centres undefined) | 0.0448%
C=CC(C)(O)C1CC2C3(C)CCCC(C)(C)C3C(O)C(O)C2(C)O1 (centres undefined) | -4.55%
CC(C)c1c(NC(=O)Nc2ccc(Cl)cc2)c(=O)n(-c2ccccc2)n1C | -1.26% [at 114 µM]
C=C1C(O)C(O)C2(CC3C(C)=CCC4C(C)(C(=O)O)CCCC34C)OC2C1O (centres undefined) | -15.8%
O=C(/C=C/c1ccc(O)c(O)c1)O[C@@H]1[C@@H](O)[C@H](OC2CCCCC2O)O[C@H](CO)[C@H]1O (some centres undefined) | 2.4%
COc1ccc(CCC(=O)O)c(O[C@@H]2O[C@H](CO)[C@@H](O)[C@H](O)[C@H]2O)c1 | -2.41%

Structure (SMILES) | activity change, negative = inhibition
CC(=O)O[C@@H]1[C@H](O[C@@H]2OC[C@](O)(CO)[C@H]2O)[C@@H](O[C@@H]2O[C@@H](C)[C@H](O)[C@@H](O[C@@H]3O[C@H](CO)[C@@H](O)[C@H](O)[C@H]3O)[C@H]2O)[C@H](OC(=O)[C@]23CCC(C)(C)C[C@H]2C2=CCC4[C@@]5(C)C[C@H](O)[C@H](O[C@@H]6O[C@H](C(=O)O)[C@@H](O)[C@H](O)[C@H]6O)[C@@](C)(C(=O)O)C5CC[C@@]4(C)[C@]2(C)CC3)O[C@@H]1C (some centres undefined) | 4.9% [at 12.4 µM]
O=C(C[C@@H]1C(C(=O)O)=CO[C@@H](O[C@@H]2O[C@H](CO)[C@@H](O)[C@H](O)[C@H]2O)/C1=C\CO)OCCc1ccc(O)cc1 | 4.2%
C=C[C@@](C)(CCC=C(C)C)O[C@@H]1O[C@H](CO[C@@H]2OC[C@H](O)[C@H](O)[C@H]2O)[C@@H](O)[C@H](O)[C@H]1O | -3.99%
O=C(O)C1(c2ccc(-c3ccc(Cl)c(Cl)c3)c(F)c2)CC1 | -7.08% [at 114 µM]
O=C1NC(=O)/C(=C/c2cccc(C(F)(F)F)c2)S1 | 38.3% [at 114 µM]
NC(=O)c1ccc(F)c2c1C[C@@H](N(C1CCC1)C1CCC1)CO2 | 3.64% [at 114 µM]
COC(=O)c1ccccc1O[C@@H]1O[C@H](CO[C@@H]2OC[C@@H](O)[C@H](O)[C@H]2O)[C@@H](O)[C@H](O)[C@H]1O | 1.22%
CC1CCC2(C(=O)O)CCC3(C)C(=CCC4C5(C)CCC(O)C(C)(C(=O)O)C5CCC43C)C2C1(C)O (centres undefined) | 4.02%
COc1ccc(/C=C/C(N)=O)cc1OC | -3.73% [at 114 µM]
CC(C)CC[C@@H](O)[C@](C)(O)[C@H]1CC[C@@]2(O)C3=CC(=O)[C@@H]4C[C@@H](O)[C@@H](O)C[C@]4(C)[C@H]3CC[C@]12C | 4.59% [at 114 µM]
C[C@@H]1O[C@@H](O[C@H]2[C@H](O[C@H]3[C@H](O[C@H]4CC[C@@]5(C)C(CC[C@]6(C)C5CC=C5[C@@H]7CC(C)(C)C[C@@H](O)[C@]7(C)CC[C@]56C)[C@@]4(C)CO)O[C@H](C(=O)O)[C@@H](O)[C@@H]3O)O[C@H](CO)[C@H](O)[C@@H]2O)[C@H](O)[C@H](O)[C@H]1O (some centres undefined) | -2.67% [at 30.2 µM]
C[C@H]1[C@@H](O)[C@H](O)C2[C@]3(C)C([C@@H](O)[C@H]4OC(=O)[C@@H]1[C@@]24C)[C@](C)(O)C=C[C@H]3O[C@@H]1O[C@H](CO)[C@@H](O)[C@H](O)[C@H]1O (some centres undefined) | -1.73%
CC1(C)CC[C@]2(C(=O)O[C@@H]3O[C@H](CO)[C@@H](O)[C@H](O)[C@H]3O)CC[C@]3(C)C(=CCC4[C@@]5(C)CC[C@H](O[C@@H]6O[C@H](C(=O)O)[C@@H](O[C@@H]7O[C@H](CO)[C@@H](O)[C@H](O)[C@H]7O)[C@H](O)[C@H]6O)C(C)(C)C5CC[C@]43C)C2C1 (some centres undefined) | 1.78% [at 30.2 µM]
C/C=C1\[C@H](O[C@@H]2O[C@H](CO)[C@@H](O)[C@H](O)[C@H]2O)OC=C(C(=O)O)[C@H]1CC(=O)OCCc1ccc(O)cc1 | 2.6%
COC(=O)C1=COC(O[C@@H]2O[C@H](CO)[C@@H](O)[C@H](O)[C@H]2O)C2C(C)C(=O)CC12 (some centres undefined) | -10.9%
CC1(C)CC[C@]2(C(=O)O)[C@H](O)C[C@]3(C)C(=CCC4[C@@]5(C)CC[C@H](O[C@@H]6OC[C@@H](O)[C@H](O)[C@H]6O)[C@@](C)(C(=O)O)C5CC[C@]43C)[C@@H]2C1 (some centres undefined) | 3.19% [at 30.2 µM]
CC1CCC2(C(=O)OC3OC(CO)C(O)C(O)C3O)CCC3(C)C(=CCC4C5(C)CCC(O)C(C)(CO)C5CCC43C)C2C1(C)O (centres undefined) | 4.31% [at 30.2 µM]
C[C@H]1[C@H](C)CC[C@]2(C(=O)O)CC[C@]3(C)C(=CCC4[C@@]5(C)C[C@@H](O)[C@H](O)C(C)(C)C5CC[C@]43C)[C@H]12 (some centres undefined) | -4.34%
C[C@H]1[C@H](C)C[C@@H](C(=O)O)C2CC[C@]3(C)C(=CC[C@@H]4[C@@]5(C)CC[C@H](O)C(C)(C)[C@@H]5CC[C@]43C)[C@@H]21 (some centres undefined) | -1.4% [at 114 µM]
